From PubChem BioAssay
Shown are actives, neighbours in structure and some others; about 1.2% of the full set was active somewhere.
TRb-SRC2 inh = disrupts binding of human TR beta to SRC2 | 280,000 tested, 0.065% active | AID 1469 | TRbeta-SRC2 peptide binding, fluorescence polarization; receptor liganded with 1 µM T3 | P10828 | Potency, µM (titrated, usually from 106 µM), usual class: inhibitors; note: nearly all actives have a fitted effect of over 50% in size
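Binding of a 20-amino-acid Texas Red SRC2 peptide (20 nM) to TRb ligand-binding domain (0.6 uM) with agonist T3 at 1 uM was followed by fluorescence polarization after a 5 hr room-temperature incubation.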
VDR inhibitor = inhibitors of human vitamin D receptor | 400,000 tested, 0.93% active | VDR-SRC2-3 peptide fluorescence polarization, 2 h | Potency, µM, most hits filed as inhibitors | AID 504847
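Compounds are added to VDR with labelled SRC2-3 coactivator peptide and held 2 h at room temperature. Inhibition of the VDR–peptide interaction is then read as a change in fluorescence polarization.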
TR SRC2 fluor cs = Texas Red fluorescence interference in TRb-SRC2 counter-screen | TRb/SRC2 Texas Red total fluorescence interference | Potency, µM (doses to about 106 µM) | 280,000 tested, 0.29% active | AID 1479; active = well fitted curve in either direction with a large enough effect; inconclusive = small, poorly fitted or top-dose-only effect
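Human TRβ ligand-binding domain (0.6 uM) and Texas Red SRC2 peptide (20 nM) in Tris buffer with 1 uM T3 and 5% DMSO were incubated with pinned compound for 5 hr at ambient temperature. Total fluorescence was computed as S + 2P (555/632 nm).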
RGS12 GoLoco inh-1 = RGS12 GoLoco-Gai1 interaction inhibition. P63096. Gai1:RGS12 GoLoco peptide FP, rhodamine, 10 min. Potency, µM (series often up to 61.6 µM), usual class: inhibitors. 230,000 tested, 0.44% active; active = well fitted inhibition curve with a large enough effect, not every such curve was filed as active; inactive = no such curve, though single readings can be large or run the other way; note: nearly all actives have a fitted effect of over 30% in size
Target sequence (P63096 whole entry, looked up): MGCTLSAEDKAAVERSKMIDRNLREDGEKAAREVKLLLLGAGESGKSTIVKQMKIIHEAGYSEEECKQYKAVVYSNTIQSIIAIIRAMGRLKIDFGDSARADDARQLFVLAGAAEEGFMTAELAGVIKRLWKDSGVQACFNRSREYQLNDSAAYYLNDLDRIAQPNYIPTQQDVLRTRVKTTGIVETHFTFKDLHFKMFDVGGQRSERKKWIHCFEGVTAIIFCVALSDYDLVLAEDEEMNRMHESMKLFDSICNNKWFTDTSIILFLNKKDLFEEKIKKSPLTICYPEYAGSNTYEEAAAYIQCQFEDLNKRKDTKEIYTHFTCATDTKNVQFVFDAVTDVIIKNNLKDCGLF
GCN5L2 inh-1 = GCN5L2 (KAT2A) acetyltransferase inhibition | Q92830 | GCN5L2 HAT assay, ThioGlo1 CoA-SH fluorescence | Potency, µM (titrated, usually from 58.9 µM), usual class: inhibitors | 390,000 tested, 0.21% active | AID 504327
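Fluorescence readout, Ex340nm/Em540nm: ThioGlo1 (50uM final) reacts with free CoA thiol released as 20nM GCN5L2 acetylates H3(1-25) peptide (75uM) using acetyl-CoA (70uM). Compound and enzyme sat 15 min beforehand; 20 min room-temperature reaction.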
RGS12 GoLoco inh-2 = confirmation of human RGS12 GoLoco motif inhibitors. Gai1/rhodamine-RGS12 GoLoco peptide fluorescence polarization. shares compounds with RGS12 GoLoco inh-1. AID 2390. 110 tested, 50% active. Potency, µM (series often up to 57.1 µM), actives largely listed as inhibitors
GCN5L2 inh-2 = human KAT2A HAT inhibition, hit confirmation; shares compounds with GCN5L2 inh-1; GCN5L2 HAT, ThioGlo1 CoA fluorescence, 20 min; Potency, µM, actives largely listed as inhibitors; 140 tested, 70% active
A number is an active result; 0 = inactive; ? = inconclusive; - = not tested or not shown; ! = not active in a repeat; [ ] = another dose, or the depositor's remark. Unless noted, calls come from the whole dose curve; as a rule, active = well fitted curve in the direction sought with a large enough effect; inconclusive = small, poorly fitted or top-dose-only effect, or another doubt; inactive = no such curve, though single readings can be large; an effect the other way counts as inactive or inconclusive.

SMILES | TRb-SRC2 inh | VDR inhibitor | TR SRC2 fluor cs | RGS12 GoLoco inh-1 | GCN5L2 inh-1 | RGS12 GoLoco inh-2 | others
CC1CCN(CC(O)COC2CC(C)CC(C)(C)C2)CC1 (configuration not stated) | - | 0 | - | - | - | -
CN=C1N[C@H](c2ccccc2)N(c2ccccc2)S1 | 0 | 25µM | 0 | 5.6µM | ? | 13µM
O=S(=O)(Nc1nnc(C(F)(F)F)s1)c1ccc(Cl)cc1 | - | 0 | - | - | 0 | -
Nc1scc2c(C(=O)O)nn(-c3ccccc3)c(=O)c12 | - | ? | - | - | 0 | -
COC(=O)COc1ccc(NC(=O)C(c2ccccc2)c2ccccc2)cc1 | - | 0 | - | - | 0 | -
CN(C)c1ccc(C(=O)c2ccc(O)cc2O)cc1 | 0 | 0 | 0 | 0 | 0 | -
Cc1cc(C)c2c(=O)n(CC(=O)Nc3ccc(Br)c(C)c3)sc2n1 | 0 | ? | 0 | 0 | ? | 0
Cc1ccc(S(=O)(=O)N2CCN(c3nc(-c4cnccn4)nc4ccccc34)CC2)cc1 | - | 0 | - | - | - | -
O=C(O)c1cccc(N/N=C/C2=C(Cl)c3cc(Cl)ccc3SC2)c1 | 0 | 0 | ? | 0 | 28µM | - | GCN5L2 inh-2=14
OCc1cc2c(cn1)[nH]c1ccccc12 | 0 | 0 | 0 | 0 | ? | -
O=C(O)C(Cc1ccccc1)Cc1ccccc1 | - | - | - | 0[14.2 µM] | - | -
O=C(COC(=O)CNC(=O)C1CCCCC1)NC1CCCC1 | - | 0 | - | - | - | -
NC(=O)NC1NC(=O)NC1=O (configuration not stated) | 0 | ? | 0 | 18µM! | 0 | ?
Nc1nc(C(=O)O)c(N=Nc2ccccc2)c(=O)[nH]1 | - | - | - | 0[14.2 µM] | - | -
Cn1c(SCC(=O)c2ccc(-c3ccccc3)cc2)nnc1-c1ccco1 | 0 | 0 | 0 | 0 | 28µM | - | GCN5L2 inh-2=?
Nc1cc(N)nc(SCC(=O)Nc2ccc(Br)cc2Cl)n1 | 0 | 0 | 0 | 6.3µM | 0 | ?
CCC(=O)Nc1ccc(-c2nnc(SCC(=O)NCC3CCCO3)n2C)cc1 (configuration not stated) | 0 | 0 | 0 | 0 | 0 | 0
CO/N=C(/C(=O)N[C@H]1C(=O)N2C(C(=O)O)=C(COC(C)=O)CSC12)c1csc(N)n1 (some centres not stated) | 0 | ? | 0 | 7.9µM | 0 | 0
COc1ccccc1-c1cc(C(F)(F)F)nc(S(=O)(=O)CCCC(=O)NC(C)C)n1 | 0 | ? | 0 | 0 | ? | -
Cc1cccc(-c2ccc3ncnc(N(C)Cc4ccco4)c3c2)c1 | - | - | - | - | 0 | -
CSCC[C@H](N)C(=O)N[C@@H](CO)C(=O)N[C@@H](CCCN=C(N)N)C(=O)N1CCC[C@H]1C(=O)N[C@@H](C)C(=O)N[C@@H](CS)C(=O)N1CCC[C@H]1C(=O)N[C@@H](CC(N)=O)C(=O)N[C@@H](CC(=O)O)C(=O)N[C@@H](CCCCN)C(=O)N[C@@H](Cc1ccc(O)cc1)C(=O)N[C@@H](CCC(=O)O)C(=O)O | 0 | 0 | 0 | - | 0 | -
CC1CCC/C(=C\c2ccc(O)cc2)C1=O (configuration not stated) | - | 0 | - | - | - | -
Nc1ccc(-c2nc3cc(N)ccc3n2CCO)cc1 | 0 | 0 | 0 | 0 | ? | - | GCN5L2 inh-2=18
O=C(Nc1cccc(Nc2cc(Nc3cccc(C(F)(F)F)c3)ncn2)c1)C1CC1 | - | - | - | - | - | 0
O=C(O)c1ccccc1-c1oc2cc(O)ccc2c(=O)c1Oc1ccccc1 | 0 | 0 | 0 | 0 | - | -
SMILES | TRb-SRC2 inh | VDR inhibitor | TR SRC2 fluor cs | RGS12 GoLoco inh-1 | GCN5L2 inh-1 | RGS12 GoLoco inh-2 | others
CCCCn1c(=O)[nH]c2nc3cc(NC(C)=O)ccc3nc2c1=O | 0 | 0 | 0 | 0 | 0 | 0
Cn1c(SCC(=O)Nc2ccc3c(c2)oc2ccccc23)nnc1-c1ccccc1 | 0 | 0 | 0 | 3.5µM | 0 | 7.9µM
CCn1c(SCC(=O)N(C(C)C)C(C)C)nnc1-c1cc2ccccc2cc1O | 0 | 0 | 0 | 3.2µM | 0 | ?
Cc1cc(C)c2c(=O)n(CC(=O)Nc3cccc(Cl)c3C)sc2n1 | 0 | 18µM | 0 | 4µM | ? | 14µM
CC1CCC(C(=O)O)([C@H](Br)C(=O)O)CC1 (some centres not stated) | - | - | - | 0[14.2 µM] | - | -
O=[N+]([O-])C(=C1Nc2ccccc2N1)C(Cl)=C(Cl)Cl | 0 | ? | 0 | 0 | 35µM | - | GCN5L2 inh-2=23
COc1ccc(CSCC(=O)N/N=C/c2ccc(OCC(=O)N3CCCCC3)cc2)cc1 | 0 | 0 | 0 | 3.5µM | 0 | ?
C=CCc1cc(/C=N\NC(=O)CSc2nnc(CCCc3ccc(OC)c(C)c3)o2)cc(OC)c1O | 0 | 0 | 0 | 14µM | 0 | ?
COc1cccc(-c2nc(S(=O)(=O)c3ccc(C)cc3)c(N3CCCCCC3)o2)c1 | 0 | 0 | 0 | - | 0 | -
O=C(CSCc1ccccc1)N/N=C/c1ccc(OCC(=O)N2CCCCC2)cc1 | 0 | 0 | 0 | 0 | 0 | 0
COc1ccc(CCNC(=O)c2csc3c2CCCC3)cc1 | 0 | 0 | 0 | 0 | 0 | -
O=C(CSc1nnc(-c2ccccc2)n1-c1ccccc1)NCc1ccco1 | 0 | 0 | 0 | 0 | 0 | 0
Cc1n(CC(O)COCc2ccccc2)c2ccccc2[n+]1C (configuration not stated) | 0 | 0 | 0 | 8.9µM | 0 | 13µM
CCN(CC)c1cc2c(cc1F)c(=O)c(S(=O)(=O)c1ccccc1)cn2Cc1ccccc1 | 0 | 0 | 0 | - | 0 | -
Cc1[nH]c2ccccc2c1C(=O)CN1CCN(C2CCCCC2)CC1 | 0 | - | 0 | 1.8µM | 0 | ?
Cc1nc(N)nc(N/N=C/c2c(F)cccc2Cl)n1 | - | 0 | - | - | 0 | -
COc1ccc(OC)c(CCNC(=O)Cn2sc3nc(C)cc(C)c3c2=O)c1 | 0 | - | 0 | 11µM | ? | 4µM
O=C(N[C@@H](Cc1ccccc1)C(=O)O)c1ccc(C(F)(F)F)cc1 | 0 | 0 | 0 | 0 | 0 | -
